Redox H2O2 prof – compounds producing H2O2 with reducing agent – biochemical, NIH compound library profiling, artefact control for MLSCN library redox annotation, primary screen. DTT-dependent redox cycling H2O2, phenol red/HRP absorbance; 100% = 100 µM peroxide control, 0% = buffer. activation, % at 10 µM. 200,000 tested, 0.03% active;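 active = activation of at least 50% relative to the plate's high and low controls in the primary single-dose screen; inactive = activation below 50%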;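 note: compound incubated with DTT at 0.8 mM final as the reducing agent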
LYPLA2 counter – LYPLA2 (human) inhibition in PME1 counter-screen. recombinant LYPLA2, FP-Rh probe fluorescence polarization. inhibition, % at 5.9 µM. 320,000 tested, 0.38% active. AID 2177;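 active = inhibition above the screen-wide mean plus 3 SD, limit set per campaign, cut at about 26% in these data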
p97 inhibitor – inhibitors of human p97 ATPase; P55072; recombinant p97 ATPase, Kinase-Glo ATP luminescence, 3 h; inhibition, % at 8 µM; 220,000 tested, 0.42% active; in the data active = inhibition above about 15%
Target sequence (P55072 whole entry, looked up): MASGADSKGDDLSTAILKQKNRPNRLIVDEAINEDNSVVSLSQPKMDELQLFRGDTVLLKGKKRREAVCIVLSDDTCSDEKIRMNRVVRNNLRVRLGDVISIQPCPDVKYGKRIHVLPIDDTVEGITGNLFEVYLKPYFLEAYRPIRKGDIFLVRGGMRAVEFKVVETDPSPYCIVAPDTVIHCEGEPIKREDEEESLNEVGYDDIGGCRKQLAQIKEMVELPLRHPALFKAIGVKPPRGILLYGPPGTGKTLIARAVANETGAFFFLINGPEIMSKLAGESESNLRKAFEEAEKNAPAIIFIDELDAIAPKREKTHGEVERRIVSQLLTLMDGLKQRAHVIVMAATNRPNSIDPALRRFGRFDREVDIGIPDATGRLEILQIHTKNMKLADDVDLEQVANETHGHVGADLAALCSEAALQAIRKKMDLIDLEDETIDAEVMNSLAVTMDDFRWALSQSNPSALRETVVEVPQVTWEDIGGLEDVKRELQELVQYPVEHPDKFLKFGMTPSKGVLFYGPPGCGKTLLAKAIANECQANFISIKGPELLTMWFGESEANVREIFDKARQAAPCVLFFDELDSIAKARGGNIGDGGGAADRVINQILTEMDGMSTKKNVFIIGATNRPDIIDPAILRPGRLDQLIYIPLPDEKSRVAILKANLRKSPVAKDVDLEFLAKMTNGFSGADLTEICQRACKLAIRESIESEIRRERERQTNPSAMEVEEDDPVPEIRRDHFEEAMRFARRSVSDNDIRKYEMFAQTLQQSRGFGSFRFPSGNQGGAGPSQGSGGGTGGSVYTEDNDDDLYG
LYPLA1 inh – counter-screen for PME1 inhibitors: inhibitors of human LYPLA1 | O75608 | recombinant LYPLA1, FP-Rh probe fluorescence polarization | inhibition, % at 5.9 µM | 320,000 tested, 0.16% active | AID 2174;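 active = inhibition above the mean of all tested compounds plus 3 SD, set per campaign, cut at about 14% in these data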;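 note: inhibitors block serine hydrolase probe labeling of LYPLA1 so polarization falls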
LYPLA2 conf – LYPLA2 (human) inhibition, confirmation counter-screen | shares compounds with LYPLA2 counter | recombinant LYPLA2, FP-Rh probe fluorescence polarization | inhibition, % at 5.9 µM | 1,100 tested, 72% active;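 active = mean inhibition across replicates above the hit cutoff set in the primary screen, cut at about 26% in these data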;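 note: blocked labeling of the enzyme by serine hydrolase FP-Rh probe lowers polarization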
LYPLA2 ABPP – blocks human acyl-protein thioesterase 2 in gel ABPP. shares compounds with LYPLA2 counter. 150 tested, 30% active. inhibition, % at 20 µM. AID 652029. rhLYPLA2 in mouse brain proteome, gel ABPP FP-Rh;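 active = inhibition of LYPLA2 enzyme probe labeling above about 50%, limit read from the data; inactive = inhibition below that limit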;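 note: loss of FP-Rh probe labeling of the LYPLA2 gel band measured as band density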
Of the large screens only hits and unclear results are named; the others gave an inactive call (follow-up assays come after a bar, where shown). Compounds with a hit are over-represented: about 0.74% of the library has one in this group of screens.

CCOc1cccc(/C=N/NC(=S)Nc2ccccc2[N+](=O)[O-])c1O	none
Cc1cc(=O)oc2c(C)c(OCC(=O)N3CCN(C(=O)C4COc5ccccc5O4)CC3)ccc12 (centres undefined)	LYPLA2 counter 38.3 (no result: Redox H2O2 prof, p97 inhibitor) | LYPLA2 conf 36.5
O=[N+]([O-])c1cc(Cl)ccc1Oc1ccc(-c2nnco2)cc1	LYPLA2 counter 27 | LYPLA2 conf 28
O=C(CN1C(=O)S/C(=C\c2ccc(O)cc2)C1=O)c1ccccc1	LYPLA2 counter 34.9 | LYPLA2 conf 32.9
C=CCOc1c(Cl)cc(C(=S)N2CCCC2)cc1OCC	none (no result: Redox H2O2 prof, p97 inhibitor)
Cc1ccc(CNC(=O)c2ccc(Cl)c(S(=O)(=O)N3CCCCC3)c2)cc1	none (no result: Redox H2O2 prof, p97 inhibitor)
O=C(/C=C/c1ccc([N+](=O)[O-])cc1)N1CCN(Cc2ccccc2)CC1	LYPLA2 counter 31.8 (no result: Redox H2O2 prof, p97 inhibitor) | LYPLA2 conf 39.5
Cn1c(-c2ccccc2)cnc1NCc1cccc([N+](=O)[O-])c1	none (no result: Redox H2O2 prof, p97 inhibitor)
CC(Oc1cccc(Cl)c1)C(=O)Nc1ccc(N2CCOCC2)cc1N1CCOCC1 (centres undefined)	none (no result: Redox H2O2 prof, p97 inhibitor)
O=[N+]([O-])c1ccc(Sc2ccc(Cl)c(Cl)c2)nc1	LYPLA2 counter 40 | LYPLA2 conf 31
COCCN(C(=O)c1ccc(OCC(C)C)cc1)c1c(N)n(Cc2ccccc2)c(=O)[nH]c1=O	none (no result: Redox H2O2 prof, p97 inhibitor)
CC1CC(C)CN(S(=O)(=O)c2cc3c(cc2Cl)NC(=O)CO3)C1 (centres undefined)	none (no result: Redox H2O2 prof, p97 inhibitor)
Cc1nc2ccccc2n2c(O)c(CC(=O)O)cc12	LYPLA2 counter 27 | LYPLA2 conf inactive
O=C(N/N=C\c1ccccn1)c1cccc(C(=O)N/N=C\c2ccccn2)n1	LYPLA2 counter 28 (no result: Redox H2O2 prof, p97 inhibitor) | LYPLA2 conf 29
CCc1ccc(S(=O)(=O)Nc2cc(SCC(=O)O)c(O)c3ccccc23)cc1	none
O=C1[C@@H]2Cc3c([nH]c4ccccc34)CN2C(=O)CN1CCCCCO	LYPLA2 counter 30 (no result: Redox H2O2 prof, p97 inhibitor) | LYPLA2 conf inactive
C/C(=N/OC(=O)C1CC1)c1cc(-c2ccc(Cl)cc2)no1	LYPLA2 counter 37 | LYPLA2 conf inactive
Cn1c(-c2ccc(Cl)cc2)cnc1NCc1cc2c(cc1[N+](=O)[O-])OCO2	LYPLA2 counter 51 | LYPLA2 conf 49
O=C1NC(=O)c2cc(Oc3ccc([N+](=O)[O-])cc3)ccc21	LYPLA2 counter 30 (no result: Redox H2O2 prof, p97 inhibitor) | LYPLA2 conf 36
CC(NC(=O)C12CC3CC(CC(C3)C1)C2)c1ccc(F)cc1 (centres undefined)	none (no result: Redox H2O2 prof, p97 inhibitor)
CC(=O)c1c(C)[nH]c(C(=O)COC(=O)CN(C)S(=O)(=O)c2ccc(Cl)cc2)c1C	LYPLA2 counter 35 | LYPLA2 conf inactive
COC(=O)c1ccc(CNC(=O)C2CCC(=O)N(CCCc3ccccc3)C2)cc1 (centres undefined)	none (no result: Redox H2O2 prof, p97 inhibitor)
CCSc1nc(-c2cccs2)nc2ccccc12	none
CC(=O)c1ccc(N2CCN(C(=O)Nc3ccc(F)cc3)CC2)cc1	none
COc1ccc(Nc2nc(-c3ccccc3)nc3ccccc23)cc1	none (no result: Redox H2O2 prof, p97 inhibitor)
O=C1CC(N2CCN(c3cccc(C(F)(F)F)c3)CC2)C(=O)N1c1ccc(F)cc1 (centres undefined)	LYPLA2 counter 55 | LYPLA2 conf 49
CCOc1ccc(N(CC)S(=O)(=O)c2ccc3c(c2)n(C)c(=O)c(=O)n3C)cc1	none
O=C(NCc1ccc(Cl)cc1)NCC(F)(F)F	LYPLA2 counter 33.4 | LYPLA2 conf inactive
O=C(c1ccco1)N1CCN(C(=S)Nc2cccc([N+](=O)[O-])c2)CC1	LYPLA2 counter 49.8 | LYPLA2 conf 61.5 | LYPLA2 ABPP inactive
CCCC(=O)N1CCCC(c2nc(-c3cccc(OC)c3)no2)C1 (centres undefined)	none
Cn1c(-c2ccccc2)cnc1NCc1cc2c(cc1[N+](=O)[O-])OCO2	LYPLA2 counter 29 | LYPLA2 conf 41
Cc1cccc(Nc2c([N+](=O)[O-])cc(C(=O)N3CC(=O)Nc4ccccc43)cc2[N+](=O)[O-])c1	LYPLA2 counter 32.1 | LYPLA2 conf 38.1
CN(C(=O)COc1ccc([N+](=O)[O-])cc1)C1CCS(=O)(=O)C1 (centres undefined)	LYPLA2 counter 31 | LYPLA2 conf inactive
CCN(CC)S(=O)(=O)c1ccc(N2CCOCC2)c(NC(=O)COc2ccccc2)c1	none
Nc1cccc(Oc2ccc([N+](=O)[O-])cc2)c1	LYPLA2 counter 32 | LYPLA2 conf 35
Cc1cn2c(nc1=O)OC1CC2OC1CO (centres undefined)	none (no result: Redox H2O2 prof)
Cc1nc([N+](=O)[O-])cn1CC(=O)Nc1ccc([N+](=O)[O-])cc1	LYPLA2 counter 33 (no result: Redox H2O2 prof, p97 inhibitor) | LYPLA2 conf 41
Cn1c(-c2ccc(F)cc2)cnc1NCc1cc2c(cc1[N+](=O)[O-])OCO2	LYPLA2 counter 42 | LYPLA2 conf 44
COc1ccc(Nc2nc(-c3cccc([N+](=O)[O-])c3)nc3ccccc23)cc1	LYPLA2 counter 37 | LYPLA2 conf inactive
O=[N+]([O-])c1ccc(SCc2c(F)cccc2Cl)nc1	LYPLA2 counter 31 (no result: Redox H2O2 prof) | LYPLA2 conf 38
COc1ccc(CN2C(=O)CC(C(=O)NCCc3ccc(S(N)(=O)=O)cc3)SC2=Nc2ccccc2)cc1 (centres undefined)	none
O=C(O)/C=C/c1cn(-c2ccccc2)nc1-c1ccc(-c2ccc([N+](=O)[O-])cc2)o1	none (no result: Redox H2O2 prof)
COc1ccc2c(Cn3cnc4cc([N+](=O)[O-])ccc4c3=O)cc(=O)oc2c1	LYPLA2 counter 31.3 (no result: Redox H2O2 prof) | LYPLA2 conf inactive
COc1cccc(NC(=O)COc2nc3ccccc3nc2C)c1	LYPLA2 counter 27 | LYPLA2 conf 32
Cc1ccccc1N1C(=O)c2cc(S(N)(=O)=O)c(Cl)cc2NC1C (centres undefined)	none (no result: Redox H2O2 prof, p97 inhibitor)
CCn1cc(S(=O)(=O)NCc2ccc(OC)cc2)cn1	none (no result: Redox H2O2 prof, p97 inhibitor)
CCC1(C)Cc2c(sc3nnn(CC(=O)Nc4ccccc4)c(=O)c23)CO1 (centres undefined)	LYPLA2 counter 39 | LYPLA2 conf 38
CCCCCCC(=O)N1CCCC(c2nc(-c3cccc(OC)c3)no2)C1 (centres undefined)	LYPLA2 counter 27 (no result: Redox H2O2 prof) | LYPLA2 conf inactive
O=C(COc1ccccc1[N+](=O)[O-])Nc1ccc(N2CCN(C(=O)c3cccs3)CC2)cc1	LYPLA2 counter 46.1 | LYPLA2 conf 47.9
O=C(NCc1cccs1)c1cc(S(=O)(=O)N2CCOCC2)c(Cl)cc1Cl	none (no result: Redox H2O2 prof, p97 inhibitor)
COc1ccc2c(c1)O[C@H](c1ccc3c(c1)OCO3)[C@@H](O)C2=O	LYPLA2 counter 64.2 | LYPLA2 conf 57.8 | LYPLA2 ABPP inactive
Oc1ccc(/C=N\Nc2cc(N3CCOCC3)nc(N3CCOCC3)n2)c(O)c1	none
Nc1cc(Cl)ccc1Oc1ccc2ccccc2c1	LYPLA2 counter 28 | LYPLA2 conf inactive
CCOC(=O)c1ccc(NC(=O)C(=O)NCc2ccncc2)cc1	none
C/C(=C\c1ccc2c(c1)OCO2)C1Nc2cccc3cccc(c23)N1	none (no result: Redox H2O2 prof, p97 inhibitor)
c1ccc(CSc2nnc3ccc(-c4ccco4)nn23)nc1	none

Bioassay records: PubChem BioAssay, several laboratories
